# KCNQ2 pot – KCNQ2 (rat) channel potentiation; O88943; CHO-K1 KCNQ2, FluxOR thallium flux fluorescence; stronger effect = higher value; B-score at 10 µM; 0.54% of 310,000 active;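 active = fluorescence ratio B-score at least 3 SD of library B-scores, with initial fluorescence B-score within 3 of them, cut at about 5.3 in these data; same plate scores as AID 2156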;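 note: B-score of peak minus minimum over baseline fluorescence ratio after K+ and Tl+ stimulus; positive B-score means potentiation of KCNQ2 with more thallium influx and brighter signal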
# KCNQ2 inh – KCNQ2 (rat) channel inhibition; O88943; CHO-K1 KCNQ2, FluxOR thallium flux, 20 min; stronger effect = lower value; B-score at 10 µM; 1.1% of 310,000 active; AID 2156;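 active = fluorescence ratio B-score at most minus 3 library SDs, with starting brightness B-score within 2 library SDs, cut at about -5.5 in these data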
# An asterisk follows results filed as active; i = inactive; x = no result given. Hits are enriched below; roughly 1.6% of the tested compounds scored in any of these assays.
SMILES,KCNQ2 pot,KCNQ2 inh
Cn1c(C(=O)N[C@@H](C(=O)O)c2ccccc2)cc2cc(F)ccc21,0.84,i
Cn1cnc(S(=O)(=O)N2CCN(C(c3ccccc3)c3ccccc3)CC2)c1,0.11,i
CN(C)C(CNC(=O)c1c(F)cccc1Cl)c1ccco1 (stereo not drawn),x,i
C=CCn1c(SCc2cc(=O)n3ccsc3n2)nc2sc(C)c(C)c2c1=O,-9,-9*
O=C(CCN1CCC(c2ccccc2)C1)c1ccc2c(c1)OCCO2 (stereo not drawn),-6.2,-6.2*
Cc1ccc2[nH]c(=O)c(C(c3nnnn3C3CCCC3)N3CCCc4ccccc43)cc2c1 (stereo not drawn),0.06,i
COc1ccc2nc(N=NC3=C(O)CC(C)(C)CC3=O)sc2c1,0.64,i
CC(c1cccs1)N(C(=O)Nc1ccccc1)C1CCCCC1 (stereo not drawn),-5.9,-5.9*
S=c1nc(-c2ccccc2)[nH]n1-c1ccccc1,18*,i
CC(c1ccc(F)cc1)n1c(-c2cccs2)n[nH]c1=S (stereo not drawn),x,i
N#CCc1ccc(OC(=O)c2cccnc2Cl)cc1,0.11,i
COc1ccc2nc(N=Nc3ccc(O)c4ccccc34)sc2c1,9.3*,i
c1ccc2nc3c(cc2c1)CCCCC3,1.1,i
O=C(OCC(=O)N1c2ccccc2Sc2ccccc21)C1CC(=O)N(Cc2ccco2)C1 (stereo not drawn),x,i
CCOc1ccc(S(=O)(=O)N2CCC(C(=O)NCc3cccnc3)CC2)cc1C,0.75,i
Cc1ccc(C)c(NS(=O)(=O)c2cc(C(=O)Nc3ccccc3-c3ccccc3)ccc2C)c1,-6.2,-6.2*
CC(C)(C)c1ccc(C(=O)CC(=O)c2cc(Cl)ccc2O)cc1,1.6,i
Cc1nn(C)cc1/C=C1\SC(=S)NC1=O,0.35,i
CCN(CC)C(=O)CSc1nc(-c2ccc(C)cc2)nc2c1COC(C)(C)C2,-7.4,-7.4*
Cc1ccc(S[C@@H](CCN2CC[C@H](C(C)(C)C)CCC2=O)c2ccccc2)cc1,-5.8,-5.8*
NNC(=S)NC1CCCCCCCCCCC1,-6.9,-6.9*
CN1CCN(S(=O)(=O)c2ccc(Br)s2)CC1,0.15,i
O=C(OCCNC(=O)c1ccc2ccccc2n1)c1ccc(F)cc1,-7.3,-7.3*
O=C(COc1ccc(Br)cc1)NC1CC1,0.88,i
C=CCn1c(=S)[nH]c2cc(C(=O)Nc3ccc(OC)c(OC)c3)ccc2c1=O,x,i
SMILES,KCNQ2 pot,KCNQ2 inh
O=C(NCC1CCN(Cc2ccc(F)cc2)CC1)C1CCCN(c2ncnc3c2nc2n3CCCCC2)C1 (stereo not drawn),x,i
COc1c(C(=O)Nc2ccccc2N2CCOCC2)cc2ccccc2c1Br,-7.5,-7.5*
CCN(CC)c1ccc(NC(=O)CSc2ccsc2[N+](=O)[O-])c(C)c1,5.5*,i
Cc1cccc(-c2nc(CS(=O)CC(=O)N3CC(C)CC(C)C3)c(C)o2)c1 (stereo not drawn),0.19,i
O=C(CNS(=O)(=O)c1ccc(Cl)cc1)OCC(=O)N1CCCc2ccccc21,x,i
Cc1nnnn1/C(=C\c1ccccc1)C(=O)OCC(=O)NC(C)(C)C,x,i
O=C(O)CSc1nnc(CNc2ccc(F)cc2)n1-c1ccccc1,0.62,i
O=C(CCCC(=O)OCC(Cl)=C(Cl)Cl)Nc1ccccc1,3.1,i
Cc1c(CCOC(=O)CC23CC4CC(CC(C4)C2)C3)sc[n+]1Cc1ccccc1,-5.6,-5.6*
CCN(CC)C(=S)NC(=O)c1cc(OC)c(OC)c(OC)c1,x,i
CN(C)/C=C(/C#N)C(=O)c1cccc(Oc2ccc(C(C)(C)C)cc2)c1,-7.8,-7.8*
Oc1c(Cl)cc(Cl)cc1C=Nc1ccccc1N1CCCC1,0.41,i
Cc1ccc(Nc2nc(-c3ccc(C)cc3)c(CC(=O)O)s2)cc1,1.7,i
Cc1ccccc1-c1nc(CN2CCCC(C(=O)NCCCN3CCOCC3)C2)c(C)o1 (stereo not drawn),0.91,i
COc1cc(Cl)c(CN2CCCC(CO)(Cc3cccc(Cl)c3)C2)cc1OC (stereo not drawn),x,i
CO/N=C\c1cc(C(=O)c2ccc(Cl)cc2Cl)cn1C,0.22,i
O=C(NC(=S)N1CCCCCC1)c1ccccc1Cl,4.3,i
CCOC(=O)c1csc(NC(=O)C2=COCCO2)n1,1.6,i
O=c1c(Cc2c(F)cccc2Cl)c(O)ccn1C1CCCCCC1,-7.8,-7.8*
COc1ccc(Nc2cc(C(=O)N3CCc4ccccc4C3)c3ccccc3n2)c(OC)c1,-8,-8*
Cc1nn(C)c(C)c1CCC(=O)N1CCCC(N2CCN(c3ccc(F)cc3)CC2)C1 (stereo not drawn),0.96,i
COc1ccc(-c2nc(N3CCCCCC3)sc2C(=O)c2ccccc2)cc1,x,i
O=c1c(-c2ccccc2)c(-c2ccccc2)oc2cc(O)cc(O)c12,-5.8,-5.8*
COc1ccc(/C(C)=N/Nc2ccc(C(=O)O)cc2)c(OC)c1,x,i
